# Measured values published in PubChem BioAssay AID493168 (National Center for Advancing Translational Sciences (NCATS), 2011).
# Results filed as inconclusive are left out. A call without a number means that no potency is given here. Calls of active or inactive are those of the source. The call rests on the fitted dose curve; in most records, active means well fitted inhibition curve with a large enough effect; inconclusive means small, poorly fitted or top-dose-only effect, or effect the other way; inactive means flat fitted curve, though single readings scatter.
# Target: Ubiquitin carboxyl-terminal hydrolase 2 (Homo sapiens) (UniProt O75604)
# Assay: Confirmation Assay for Inhibitors of Ubiquitin-specific Protease USP2a Using CHOP2 as the Reporter; further: nearly all actives have a fitted effect of over 55% in size
# Summary of the method: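 USP2 core (10 nM final) was preincubated with compound for 30 min at RT in Tris-HCl pH 8.0, CaCl2, beta-mercaptoethanol, CHAPS. Ub-CHOP2 and reporter substrate (25 nM final each) were added, and fluorescence (Ex 485/Em 531 nm) was read after 60 min.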
# Potency means the concentration at half of the fitted maximal effect.
# Ubiquitin carboxyl-terminal hydrolase 2 (Homo sapiens), sequence (O75604 whole entry, looked up): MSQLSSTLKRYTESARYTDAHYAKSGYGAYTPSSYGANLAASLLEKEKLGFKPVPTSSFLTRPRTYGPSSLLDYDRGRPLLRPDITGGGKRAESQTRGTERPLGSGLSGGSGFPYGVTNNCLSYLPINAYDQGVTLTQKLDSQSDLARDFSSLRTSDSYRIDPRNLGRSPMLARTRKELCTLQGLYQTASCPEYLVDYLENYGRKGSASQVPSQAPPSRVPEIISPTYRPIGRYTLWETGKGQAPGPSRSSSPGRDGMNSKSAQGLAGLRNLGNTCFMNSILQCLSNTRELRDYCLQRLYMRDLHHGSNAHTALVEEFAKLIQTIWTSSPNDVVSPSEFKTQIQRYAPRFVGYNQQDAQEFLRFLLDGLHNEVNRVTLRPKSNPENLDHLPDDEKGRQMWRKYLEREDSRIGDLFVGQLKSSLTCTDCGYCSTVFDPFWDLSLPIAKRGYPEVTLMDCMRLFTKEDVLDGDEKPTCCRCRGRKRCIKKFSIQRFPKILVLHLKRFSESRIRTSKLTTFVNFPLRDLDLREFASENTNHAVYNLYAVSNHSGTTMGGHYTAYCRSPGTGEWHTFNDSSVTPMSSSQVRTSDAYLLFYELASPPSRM
row,SMILES,Potency
1,CCOC(=O)CN1C(=O)S/C(=C/c2ccc(O)c([N+](=O)[O-])c2)C1=O,inactive
2,Nc1cc(N)nc(SCC(=O)N2CCCCC2)n1,inactive
3,CNc1nc(OCCNC(=O)Nc2ccccc2)nc(N2CCOCC2)n1,inactive
4,CC(C)c1ccc(CCNC(=O)c2ccc([N+](=O)[O-])cc2)cc1,inactive
5,Cn1c(=O)[nH]c(=O)c2c1nc(NCc1ccccc1)n2CCCc1ccccc1,inactive
6,Cc1ccc(S(=O)(=O)Nc2cc(C)c(O)c(S(=O)(=O)c3ccc(C)cc3)c2)cc1,inactive
7,Cc1cccc(-c2nnc3n2N=C(c2ccc(Br)cc2)CS3)c1,inactive
8,COc1cc(OC)cc(-c2c(C#Cc3ccsc3)c3cc(-c4ccc(OC)c(F)c4)ccc3n2C)c1,inactive
9,CCOC(=O)C(=O)Nc1nc(-c2ccc3c(c2)CCN3C(=O)C2CC2)c(C)s1,inactive
10,CC(C)(C)C1CCC(=NNC(=O)CN(c2ccccc2)S(C)(=O)=O)CC1 (centres undefined),inactive
11,COC(=O)CCC(=O)Nc1sc2c(c1C#N)CCCC2,inactive
12,CN1CCN(Cc2c(O)ccc3c(=O)c(Oc4ccccc4Cl)c(C(F)(F)F)oc23)CC1,inactive
13,CCn1c(SCC(=O)NCCc2ccccc2)nnc1-c1cccs1,inactive
14,Cc1n[nH]c(C)c1S(=O)(=O)N1CCCC(C(=O)Nc2nccs2)C1 (centres undefined),inactive
15,Cc1ccc(C(=O)N(C)CC(=O)Nc2cccc(C)c2C)o1,inactive
16,C[C@](N)(Cc1ccc(O)c(O)c1)C(=O)O,inactive
17,COc1ccc(/C=N/NC(=O)c2nn(-c3ccccc3)c(=O)c3c(N)scc23)cc1,inactive
18,C#CCOCCOCCOCCNc1nc(N2CCN(C(=O)CCCCCCCCCCNC(=O)[C@@H](CCSC)n3cc(CCO)nn3)CC2)nc(N2CCN(C(=O)CCCCCCCCCCNC(=O)[C@H](CCCN=C(N)N)n3cc(C[C@@H](C)CC)nn3)CC2)n1,13.1 µM (active)
19,COc1cc(/C=C(/C(=O)c2cccs2)c2nc3ccccc3[nH]2)ccc1O,inactive
20,Cc1ccc(-c2c(C#N)c(N)nc3c2CCCCC3)o1,inactive

row,SMILES,Potency
1,Cc1ccc(N(CC(=O)Nc2ccc(S(=O)(=O)N3CCOCC3)cc2)S(C)(=O)=O)cc1C,inactive
2,O=C(CN1C(=O)/C(=C2\SC(=S)N(CCS(=O)(=O)O)C2=O)c2ccccc21)Nc1cccc(Br)c1,5.21 µM (active)
3,Cc1cc(=O)n2[nH]c(-c3sccc3-n3c(C)ccc3C)cc2n1,inactive
4,c1ccc(-c2ccccc2OCCCN2CCOCC2)cc1,inactive
5,COC(=O)c1nnn(-c2nonc2N)c1CSc1ccccn1,inactive
6,COc1ccc(-c2noc(CSc3nnc(Cc4ccccc4)n3-c3ccc(Cl)cc3)n2)cc1,inactive
7,COc1ccccc1N1C(=O)CC(N2CCc3ccccc32)C1=O (centres undefined),inactive
8,O=C(c1ccco1)N1CCN(C(c2cccs2)c2sc3ncnn3c2O)CC1 (centres undefined),inactive
9,CC12CN3CC(C)(CN(C1)C3c1ccc(Cl)cc1Cl)C2O (centres undefined),inactive
10,O=[N+]([O-])/C(C(Cl)=C(Cl)Cl)=C(\Sc1ccccc1)N1CCCCC1,inactive
11,O=C(c1ccccc1N(Cc1ccccc1)S(=O)(=O)c1ccccc1)N1CCOCC1,inactive
12,O=C(Cn1nc(-c2cccs2)ccc1=O)Nc1ccc(Br)cc1,inactive
13,C/C(=N/NC(=O)c1cc2ccccc2cc1O)C1C(=O)c2ccccc2C1=O,5.85 µM (active)
14,O=c1/c(=C/c2ccco2)sc2n1CN(c1cccc(Br)c1)CN=2,inactive
15,COCCn1c(SCC(=O)Nc2cc(C)on2)nnc1-c1ccccc1,inactive
16,Cn1c(C(=O)NCCCN2CCN(c3ccccc3F)CC2)cc2c(=O)n(C)c3ccccc3c21,inactive
17,Cc1cc(Cl)ccc1NC(=S)NCCCN1CCCC1=O,inactive
18,CCC(C)c1ccc(O)c(N)c1 (centres undefined),inactive
19,CC1=CC(C)(C)N(C(=O)c2ccccc2)c2ccccc21,inactive
